Laboratory results reported in PubChem BioAssay (NCI).
“And” between values parts separate entries of the source, which are not always exact repeats. Equal entries are not always repeated. This is part of a sample that, as a whole, favours compounds with a hit. Of some 83,000 tested, about 20% had one in any assay.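 Compound tested at a single concentration for 48 hours in 96-well plates; a percent growth value below 10 was scored as active.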 The source made the active and inactive calls.

tested on: T-47D breast; test: NCI-60 one-dose screen, 48 h (100 = growth as untreated, 0 = no growth, -100 = all killed); conditions: 10 µM
Method: Growth inhibition of the T-47D human tumor cell line is measured as a screen for anti-cancer activity. Cells are grown in 96 well plates and exposed to the test compound for 48 hours. Compounds are tested at a single concentration, which is 10^-5 M for most compounds. The reported endpoint is percent growth (GI% or GIPRCNT), where numbers from 0 - 100% represent growth inhibition, and numbers from -100% - 0 represent cell death. For example, a value of 40 represents 60% growth inhibition. A value of 0 means no net growth occurred over the course of the experiment. A value of -40 indicates 40% of cells at the beginning of the experiment died by the end of the experiment. A value of -100 means all cells are dead at the end of the experiment.
NCI-60 Human Tumor Cell Lines Screen was performed using the standard one-dose NCI protocol, which is described in more detail at https://dtp.cancer.gov/discovery_development/nci-60/default.htm.
Compounds with GIPRCNT values below 10 were considered active. Activity score was based on GIPRCNT using the following formula: […]
Score is 0 for GIPRCNT values of 100 or above, 50 for GIPRCNT values of 0, and 100 for GIPRCNT values of -100.

**Q.** For `CCc1ccccc1-n1c(N)c(C#N)c(-c2ccc(OC)c(OC)c2)c(C#N)c1=O`, which growth is on record?
**A.** The growth was 102% (inactive).

**Q.** `COc1ccc(Cl)cc1C(=O)NCCc1ccc(S(=O)(=O)NC(=O)NC2CCCCC2)cc1` was tested. Which growth did it give?
**A.** The growth was 86% (inactive) and 87.6% (inactive).

**Q.** With `Cc1[nH]c(-c2nc3ccccc3[nH]2)c(C)c1C(=O)NC(C)C1CCCCC1` (stereo not given) as the compound, how does the growth read?
**A.** The growth was 89% (inactive).

**Q.** Which growth does the source give for `CC(C)(C)c1cc(NC(=O)Cc2ccc(-c3cnc4cc(-c5cnn(CCN6CCOCC6)c5)ccc4n3)cc2)no1` here?
**A.** The growth was 15.6% (inactive).

same assay, conditions: 10 µM unless noted

**Q.** Which growth does the source give for `CCCCCN(CCCCC)CC(O)c1cc2c(c3ccccc13)CCCC2` (stereo not given) here?
**A.** The growth was 51.1% (inactive) and 54.1% (inactive).

**Q.** How did the growth turn out when `CC(O)(CC(=O)CC(=O)c1ccccc1)c1ccccc1` (stereo not given) was run?
**A.** The growth was 108% (inactive) and 109% (inactive).

**Q.** For `CN1CCN(C2CCN(C(=O)Nc3cc(Oc4ccc(NC(=O)C5(C(=O)Nc6ccc(F)cc6)CC5)c(F)c4)ccn3)CC2)CC1`, which growth is on record?
**A.** Its growth is -66.4% (active) and 83.7% (inactive).

**Q.** `CNc1ccc2nc3ccc(=[N+](C)C)cc-3sc2c1` was tested. Which growth did it give?
**A.** The growth was -12.4% (active) and -16.3% (active).

**Q.** With `Fc1ccccc1Nc1n[nH]c(=S)s1` as the compound, how does the growth read?
**A.** The growth was 103% (inactive).

**Q.** For `COc1ccc(S(=O)(=O)N2CCOCC2)cc1NC(=O)c1[nH]c(C)c2c1CCCCC2=O`, which growth is on record?
**A.** Its growth is 107% (inactive) and 42% (inactive).

**Q.** With `CC(=O)Nc1ccc(O)cc1` as the compound, how does the growth read?
**A.** Its growth is 116% (inactive) and 103% (inactive) and 93.9% (inactive).

**Q.** How did the growth turn out when `O=CC(O)C(O)C(O)CO` (stereo not given) was run?
**A.** Its growth is 109% (inactive) and 96.5% (inactive).

**Q.** With `Clc1nc(Oc2ccccc2)nc(-c2cn(-c3ccccc3)c3ccccc23)n1` as the compound, how does the growth read?
**A.** The growth was 89.8% (inactive).

**Q.** `Cc1cc(O)c(C(C)C)cc1N` was tested. Which growth did it give?
**A.** The growth was 16.1% (inactive) and 71.8% (inactive).

**Q.** Which growth does the source give for `CCN(CC)CCCC(C)N(Cc1ccccc1)CC(O)c1ccc(Cl)cc1` (stereo not given) here?
**A.** The growth was 94.5% (inactive) and 91.3% (inactive).

**Q.** How did the growth turn out when `O=C1NC(=O)C2(CCc3ccccc32)N1` (stereo not given) was run?
**A.** Its growth is 92.8% (inactive) and 94.4% (inactive).

**Q.** How did the growth turn out when `O=[N+]([O-])c1ccc(N/N=C\c2cc(Br)ccc2O)nc1` was run?
**A.** Its growth is 16% (inactive) and 33% (inactive).

**Q.** `CC(C)N=c1cc2n(-c3ccc(Cl)cc3)c3ccccc3nc-2cc1Nc1ccc(Cl)cc1` was tested. Which growth did it give?
**A.** The growth was 38.3% (inactive) and 32.9% (inactive) and 41.5% (inactive).

**Q.** How did the growth turn out when `CC1=CCC2CC1C2(C)C` (stereo not given) was run?
**A.** Its growth is 105% (inactive) and 102% (inactive).

**Q.** For `Cc1c(Cl)cccc1NCN1C(=O)c2ccccc2C1=O`, which growth is on record?
**A.** The growth was 94.4% (inactive).

**Q.** How did the growth turn out when `CCN(CC)C(=O)c1cccnc1` was run?
**A.** Its growth is 114% (inactive).

**Q.** For `CC1CCCc2sc3nc(NNC(=O)c4cnccn4)n(-c4ccccc4)c(=O)c3c21` (stereo not given), which growth is on record?
**A.** The growth was 10.9% (inactive) and 3.31% (active).

**Q.** How did the growth turn out when `Nc1ccc2ccc(N)cc2c1` was run?
**A.** Its growth is 87.7% (inactive).

**Q.** How did the growth turn out when `Oc1c(CN2CCCCC2)ccc2cccnc12` was run?
**A.** The growth was 38.8% (inactive) and 36.4% (inactive).

**Q.** Which growth does the source give for `CCOc1ccc2cc(-c3nn(CC4CCNCC4)c4ncnc(N)c34)ccc2c1` here?
**A.** The growth was 71% (inactive) and 34.2% (inactive).

**Q.** Which growth does the source give for `Nc1ccccc1SC1CC(=O)N(c2cccc3ccccc23)C1=O` (stereo not given) here?
**A.** The growth was 90.4% (inactive).

**Q.** How did the growth turn out when `Cc1ccc(S(=O)(=O)Nc2nc3ccccc3nc2Nc2ccc3nsnc3c2)cc1` was run?
**A.** The growth was 33.6% (inactive) and 62.8% (inactive).

**Q.** How did the growth turn out when `O=C(/C=C/c1ccccn1)c1ccccc1O` was run?
**A.** The growth was 68.7% (inactive) and 66% (inactive).

**Q.** With `CCN(CC)CCC(CNc1c2ccc([N+](=O)[O-])cc2nc2cc(OC)c(OC)cc12)c1ccccc1` (stereo not given) as the compound, how does the growth read?
**A.** The growth was -11.2% (active) and -82% (active).

**Q.** `CCOc1ccc2c(S(=O)(=O)O)cccc2c1[N+](=O)[O-]` was tested. Which growth did it give?
**A.** Its growth is 114% (inactive) and 111% (inactive).

**Q.** With `OC(COc1cccc2ccccc12)CN1CCN(c2ccc(Cl)cc2)CC1` (stereo not given) as the compound, how does the growth read?
**A.** The growth was 71.2% (inactive) and 96.1% (inactive).

**Q.** With `CC(C)Oc1ccc2cc(-c3nn(CC4CCNCC4)c4ncnc(N)c34)ccc2c1` as the compound, how does the growth read?
**A.** Its growth is 77.8% (inactive) and -8.43% (active).

**Q.** For `O=C(Nc1ccc(Cl)cc1)c1cc2ccccc2cc1O`, which growth is on record?
**A.** The growth was 15.9% (inactive) and 15.4% (inactive).

**Q.** How did the growth turn out when `CC(=O)Oc1cc(C(=O)O)cc(OC(C)=O)c1OC(C)=O` was run?
**A.** The growth was 101% (inactive) and 98.5% (inactive).

**Q.** `COc1ccc2ccccc2c1/C=N/N1CCCCC1` was tested. Which growth did it give?
**A.** The growth was 94.2% (inactive).

**Q.** How did the growth turn out when `CC(C)Cc1ccc(C(C)C(=O)NCc2ccc(Cn3c(=O)sn(CCCI)c3=O)cc2)cc1` (stereo not given) was run?
**A.** The growth was -49.3% (active).

same assay, conditions: 30 µM

**Q.** How did the growth turn out when `CC(C)(C)c1cc(NC(=O)Cc2ccc(-c3cnc4cc(-c5cnn(CCN6CCOCC6)c5)ccc4n3)cc2)no1` was run?
**A.** Its growth is 25.5% (inactive).

same assay, conditions: 100 µM

**Q.** For `CCc1ccccc1-n1c(N)c(C#N)c(-c2ccc(OC)c(OC)c2)c(C#N)c1=O`, which growth is on record?
**A.** The growth was 3.67% (active).

**Q.** How did the growth turn out when `COc1ccc(Cl)cc1C(=O)NCCc1ccc(S(=O)(=O)NC(=O)NC2CCCCC2)cc1` was run?
**A.** The growth was 52.3% (inactive).

**Q.** `Cc1[nH]c(-c2nc3ccccc3[nH]2)c(C)c1C(=O)NC(C)C1CCCCC1` (stereo not given) was tested. Which growth did it give?
**A.** Its growth is -58.1% (active).
